Drawing on PubChem BioAssay AID602409 (Sanford-Burnham Center for Chemical Genomics, 2012), this text covers inhibition for 24 molecules.

The other results are listed elsewhere or left out. A number with no mark means an inactive call. Active and inactive are the calls of the source.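 The calls were made as follows: active = mean inhibition over four retests above 40%; inactive = the rest.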

The target in the assay is C-X-C chemokine receptor type 6 (Homo sapiens) (UniProt O00574). The experiment in a line: CXCR6 beta-arrestin signal inhibition by hits – cell-based, single concentration, luminescence, confirmation (AID 602409).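 Also: receptor stimulated with 10 nM CXCL16 agonist; beta-galactosidase fragment complementation upon beta-arrestin recruitment to receptor; plate controls were CXCL16 plus DMSO for no effect and DMSO without CXCL16 for full effect.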 The settings on record: CHO-K1 CXCR6 PathHunter beta-arrestin, at 20 µM, stronger effect = higher value.
C-X-C chemokine receptor type 6 (Homo sapiens), sequence (O00574 whole entry, looked up, the tested form may be a part): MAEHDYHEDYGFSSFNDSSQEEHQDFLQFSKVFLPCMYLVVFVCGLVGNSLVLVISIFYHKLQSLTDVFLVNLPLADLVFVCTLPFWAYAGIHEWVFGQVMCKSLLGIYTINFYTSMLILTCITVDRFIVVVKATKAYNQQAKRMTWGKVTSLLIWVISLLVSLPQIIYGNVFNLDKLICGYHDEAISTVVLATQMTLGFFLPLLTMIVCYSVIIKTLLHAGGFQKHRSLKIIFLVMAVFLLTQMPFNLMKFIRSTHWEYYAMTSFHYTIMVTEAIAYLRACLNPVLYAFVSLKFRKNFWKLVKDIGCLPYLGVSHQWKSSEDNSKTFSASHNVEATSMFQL
One may read the inhibition as the change of the read-out against control, counted positive when it falls. As for `CCCCCCCCCCOC(=O)C[N+](C)(C)CC1CCCCC1O` (centres undefined), the inhibition was 14.4%. For the molecule `CCN(CC)CCn1c(N)c(S(=O)(=O)c2ccccc2)c2nc3ccccc3nc21`, the inhibition is 55% (active). The figure for `O=[N+]([O-])/C=C/c1ccc2c(ccn2Cc2ccccc2)c1` is 76.2% (active).

As to `O=C(CSc1cccc2cccnc12)N/N=C/c1cccnc1`, the inhibition was 67.2% (active). With `O=C(C1CC(=O)N(C2CCCCC2)C1)N1CCN(c2ccccc2)CC1` (centres undefined) the figure was 3.17%; with `C/C(=N\NC(=O)Cc1ccc(Cl)cc1)c1ccccn1`, 104% (active). `COc1ccc(-c2csc(Cc3nc(O)cs3)n2)cc1`: the inhibition was 77% (active). The figure for `CCCCNC(=S)N/N=C1\CCCCc2ccccc21` is 24.7%. As to `CCCCCCCCCCOC(=O)Cn1c(COc2cccc(OC)c2)[n+](C)c2ccccc21`, the inhibition was 4%. The figure for `Cc1cc(C)nc(S/C=C/C(=O)c2ccccc2)n1` is 41.5% (active). With `CCOCCCN1C(=O)C2C(C(=O)Nc3ccc(OCC)cc3)C3C=CC2(O3)C1C(=O)NC1CCCCC1` (centres undefined) the figure was -4.97%; with `O=C(Nc1ccccc1)c1nnsc1S(=O)(=O)c1ccc(Cl)cc1`, 19.7%; with `O=C(Nc1ccccc1Cl)/C(Cl)=C(\Cl)S(=O)c1ccccc1` (centres undefined), 81% (active). With `CC(=O)/C(=N\Nc1ccc(Cl)cc1Cl)Sc1cccc2cccnc12` the figure was 81% (active); with `COCCCNC(=S)NC(=O)c1ccc([N+](=O)[O-])cc1`, 19.8%; with `CCC(=O)OCCNc1nc(-c2ccccc2)nc2ccccc12`, 11.6%. On to `COC(=O)/C=C\C(=O)Nc1cccc([N+](=O)[O-])c1`, for which the inhibition is 45.6% (active). The figure for `Cc1c(C(=O)NCCN(C)C)oc2ccc(S(=O)(=O)N3CCCC3)cc12` is 10.1%. The figure for `Cc1ccc(-n2[nH]c(C)c(/C=N/N3C(=O)c4cccc5cccc(c45)C3=O)c2=O)cc1` is 60.2% (active); for `CC(C)N=C1CCCC1C(=S)SSC(=S)C1CCCC1=NC(C)C` (centres undefined) it is 94.9% (active). The figure for `Cc1cc(C(=O)NCCCc2ccccc2)no1` is 9.46%; for `COc1cccc2sc(N(CCCN(C)C)C(=O)CCS(=O)(=O)c3ccccc3)nc12` it is 81% (active); for `O=C1C=CC(=O)N1c1ccc(N2CCCCC2)cc1` it is 63.5% (active). Consider `CC(=O)Nc1cc(-c2ccc(N3CCN(C)CC3)cc2)cn2c(-c3ccc(F)cc3)cnc12`, for which the inhibition is 31.3%.
